# The list is not random: actives were taken first. Their share in the collection is about 2.9%.
# Exocytosis inh = lytic granule exocytosis inhibition; TALL-104 LAMP-1 surface exposure, flow cytometry; cells stimulated with thapsigargin and PMA; 360,000 compounds, 0.66% hits; inhibition, % at 10 µM; AID 651702;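 active = inhibition above about 55%, limit read from the data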
# Beta2AR agonist = activates human beta-2 adrenergic receptor causing internalization | 340,000 compounds, 0.43% hits | P07550 | response, % (no concentration beside the values) | Am2.2-beta2AR cells, FAP receptor internalization, flow cytometry | AID 504454;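 active = response above a set limit, near 3 SD of response in nonfluorescent compounds, cut at about 42% in these data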
# Target sequence (P07550 whole entry, looked up): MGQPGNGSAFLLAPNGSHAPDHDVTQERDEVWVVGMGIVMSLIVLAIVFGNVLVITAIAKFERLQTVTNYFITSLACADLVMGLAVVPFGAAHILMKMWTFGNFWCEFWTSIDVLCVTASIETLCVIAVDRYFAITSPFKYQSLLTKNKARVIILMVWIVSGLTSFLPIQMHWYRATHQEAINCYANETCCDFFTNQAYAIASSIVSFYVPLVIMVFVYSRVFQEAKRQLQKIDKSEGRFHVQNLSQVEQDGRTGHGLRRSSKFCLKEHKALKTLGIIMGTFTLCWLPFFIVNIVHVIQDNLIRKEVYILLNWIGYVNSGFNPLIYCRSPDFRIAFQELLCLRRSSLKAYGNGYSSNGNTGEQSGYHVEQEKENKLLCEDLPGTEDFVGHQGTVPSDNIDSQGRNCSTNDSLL
# GRK2 inh = human GRK2 inhibition via aptamer displacement; bead flow cytometry, FAM-aptamer displacement from GRK2; P25098; 330,000 compounds, 0.59% hits; inhibition of aptamer binding, % at 10 µM;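 active = inhibition of aptamer binding above 40%, roughly 3 SD of noise, on plates passing a quality check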;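 also: median bead fluorescence of bound FAM aptamer so fluorescent compounds give negative values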
# PP1 inh = counter-screen for PP5 inhibitors: inhibitors of human PP1-alpha | P62136 | purified PP1alpha, OMFP fluorescence | inhibition, % at 6.7 µM | 320,000 compounds, 0.9% hits | AID 2235;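 active = inhibition above the mean inhibition of all tested compounds plus 3 SD, computed separately for each screening campaign, cut at about 15% in these data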
# NadD inh = inhibitors of Staphylococcus aureus NadD; 360,000 compounds, 0.78% hits; purified NadD enzyme, colorimetric absorbance read-out; inhibition, % at 20 µM; in the data active = inhibition above about 26%
# PP1 inh confirm = confirmation of human PP1 phosphatase inhibitors; shares compounds with PP1 inh; purified PP1alpha, OMFP substrate fluorescence; inhibition, % at 6.7 µM; 1,900 compounds, 52% hits; AID 2358;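 active = mean PP1 inhibition above a set limit taken from the earlier primary screen, cut at about 15% in these data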
# PP5 counter = PP5 phosphatase inhibition, counter-screen for PP1 inhibitors; purified PP5c, OMFP fluorescence; inhibition, % at 6.7 µM; 1,900 compounds, 4% hits; AID 2360; shares compounds with PP1 inh;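 active = mean PP5 inhibition over triplicate wells above about 9.5% taken from the earlier PP1 screen, limit read from the data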
# * = called active by the depositor; nt = no result given.
SMILES,Exocytosis inh,Beta2AR agonist,GRK2 inh,PP1 inh,NadD inh,PP1 inh confirm,PP5 counter
CCOC(=O)c1cnc2c(C)c(-c3ccccc3)[nH]n2c1=O,0,2,2,49*,1,34*,-2
CC1(C)CC(=O)C=C(c2cccc(Cl)c2O)C1,7,-1,0,-3,-8,nt,nt
Cc1cc2ccccc2n1CCNC(=O)C1CCCCC1,22,6,12,1,1,nt,nt
COc1ccc(C(=O)NCC(=O)Nc2ccc(-c3ccccc3)cc2)cc1,-8,-4,0,20*,-3,33*,-3
CC(=O)c1ccc(NC(=O)N[C@@H](CC(C)C)C(=O)O)cc1,-3,7,2,18*,2,-4,-1
COc1ccc(NC(=O)CSc2nnc(-c3cccs3)n2N)cc1S(N)(=O)=O,-8,3,2,nt,1,nt,nt
Nc1c(C(=O)N/N=C/c2ccc(F)cc2)oc2nc(-c3ccccc3)cc(-c3ccco3)c12,-3,-2,0,10,11,nt,nt
COc1cc(Cn2c(N)c(C#N)c3nc4ccccc4nc32)cc(OC)c1,3,-11,0,18*,0,8,6
Cc1ccc(S(=O)(=O)c2nnn3c2nc(NC2CCN(Cc4ccccc4)CC2)c2ccccc23)cc1C,30,41,0,21*,38*,9,4
CC(C)c1ccc(/C=C2\SC(=O)N(CC(=O)NC3C=CS(=O)(=O)C3)C2=O)cc1 (configuration not stated),13,-1,0,28*,12,33*,-3
CCn1cc(C(=O)O)c(=O)c2cc(F)c(N3CCN(C(=S)Nc4ccccc4OC)CC3)cc21,1,5,3,25*,4,15,-4
O=C(O)c1ccc(COc2ccccc2/C=C2/NC(=O)N(c3cccc(Cl)c3)C2=O)cc1,1,17,0,38*,22,35*,2
COc1ccc(NC(=O)c2ccc3c(c2)C(=O)N(Cc2ccncc2)C3=O)cc1S(N)(=O)=O,0,5,6,nt,1,nt,nt
CC1CC(C)CN(S(=O)(=O)c2ccc3c(c2)CC(C)N3C(=O)C2CC2)C1 (configuration not stated),-2,-1,3,1,-4,nt,nt
N#CC1CCN(C(=O)c2ccc3c(Cl)c4c(nc3c2)CCCC4)CC1,-7,-11,0,23*,-4,-1,-4
CCCC(=O)N1CCC1(C)C(=O)Nc1ccc(OC)c(OC)c1 (configuration not stated),-5,nt,nt,nt,-5,nt,nt
CC(CN1CCC(O)CC1)c1ccccc1 (configuration not stated),3,6,0,2,-8,nt,nt
COc1cccc(Oc2cc(Cl)nc(N)n2)c1,-3,-4,0,2,-2,nt,nt
Nc1cccc2cccc([N+](=O)[O-])c12,-1,6,nt,nt,0,nt,nt
N#C/C(=C\c1ccc(N2CCOCC2)c([N+](=O)[O-])c1)c1nc2ccccc2[nH]1,2,1,0,-1,7,nt,nt
Cc1cc(C)n(Cc2ccc(C(=O)O)cc2)n1,-4,3,1,-3,-2,nt,nt
CCOC(=O)c1ccc(CNCc2ccc(Br)cc2)cc1,-4,11,0,2,2,nt,nt
O=C(Nc1nc(-c2ccccc2)cs1)c1ccccc1NS(=O)(=O)c1ccc(F)cc1,3,16,2,21*,10,21*,13*
O=C(Nc1nc(-c2ccc(-c3ccccc3)cc2)cs1)C1=COCCO1,8,4,0,21*,-9,34*,-4
CCCNC(=O)NNC(=O)c1ccc(F)cc1,5,-3,0,-5,-4,nt,nt
SMILES,Exocytosis inh,Beta2AR agonist,GRK2 inh,PP1 inh,NadD inh,PP1 inh confirm,PP5 counter
C#CCOCCOCCOCCNc1nc(N2CCN(C(=O)CCCCCCCCCCNC(=O)[C@H](CCCCN)n3cc(CCCC(=O)O)nn3)CC2)nc(N2CCN(C(=O)CCCCCCCCCCNC(=O)[C@H](CCCN=C(N)N)n3cc(C[C@@H](C)CC)nn3)CC2)n1,18,-687,0,42*,27,12,-2
O=C(NCc1ccccc1)C(c1cccnc1)N(C(=O)c1csnn1)c1ccccc1 (configuration not stated),-7,11,1,-2,-7,nt,nt
O=C(NCCc1ccccc1)c1nc2c(nnn2Cc2ccccc2Cl)c(=O)[nH]1,1,-8,0,47*,17,21*,-1
CCc1nnc(NC(=O)CSc2sc3c(O)cc(=O)[nH]c3c2C#N)s1,2,3,9,18*,8,3,-3
O=C(Cn1c(=O)n(Cc2ccco2)c(=O)c2c3c(sc21)CCCCC3)c1ccccc1,0,-9,0,25*,35*,16*,-1
COc1ccc(C(O)c2nc(-c3cccc(O)c3)cs2)cc1 (configuration not stated),-2,nt,nt,nt,-3,nt,nt
COc1ccc(CCN(C)C(=O)CSc2nc3ncc(Cl)cc3[nH]2)cc1OC,0,-15,0,-2,-3,nt,nt
COCCn1c(=NC(=O)c2cccs2)sc2cc(NC(C)=O)ccc21,0,-15,1,19*,-9,-1,-3
Cc1ccc(S(=O)(=O)c2nnn3c2nc(NCCCN2CCCC2=O)c2ccccc23)cc1C,-3,-4,0,0,1,nt,nt
N#Cc1c(-c2ccco2)cc(-c2ccccn2)nc1N,-2,15,2,27*,13,7,0
C#CCOCCOCCOCCNc1nc(N2CCN(C(=O)[C@H](CCCCN)n3cc(CCCC)nn3)CC2)nc(N2CCN(C(=O)[C@H](Cc3ccc(O)cc3)n3cc(CCO)nn3)CC2)n1,3,-2,47*,21*,22,-10,0
Cc1ccc(C(=O)NC(=S)N2CCCC2)cc1,2,14,1,-14,-2,nt,nt
Nc1cc(=O)[nH]c(SCC(=O)N2N=C(c3ccc(Cl)cc3)CC2c2ccco2)n1 (configuration not stated),2,-5,2,20*,28,10,-4
Cc1ccc(F)cc1C(=O)N1CCCCC1c1cc(C(=O)Nc2ccccc2)no1 (configuration not stated),-3,nt,nt,nt,1,nt,nt
Cc1ccc(NC(=O)CSc2nnc3c(n2)[nH]c2ccccc23)cc1,3,0,2,-4,-3,nt,nt
COc1ccc(C(CNC(=O)c2ccc(-c3ccccc3)cc2)N(C)C)cc1OC (configuration not stated),-6,12,0,43*,-6,-2,1
CCCCCOc1ccc(NC(=O)C(=O)NCCCn2ccnc2)cc1,2,-10,0,44*,20,4,-3
CCCCCOc1ccc(C2C(C(=O)c3ccc(C)o3)=C(O)C(=O)N2c2cc(C)on2)cc1 (configuration not stated),4,4,11,24*,28,32*,0
O=C(Cn1cc[n+](CC(=O)c2ccc(Cl)cc2Cl)c1)c1ccc(Cl)cc1Cl,0,-8,0,18*,1,-11,-2

# Screens: PubChem BioAssay, several laboratories
